Results on 50 compounds are retold here after PubChem BioAssay AID1851 (National Center for Advancing Translational Sciences (NCATS), 2009).

Values joined by “and” are separate entries in the source; they are usually repeats but may differ in a detail not shown here. Equal values may be shown once. Screen size: about 16,000 compounds; about 2,600 (16%) were called active. Roughly 20% stayed inconclusive and do not appear here. Only a sample is shown. Unmarked numbers belong to inactive results. The call rests on the fitted dose curve; in most records, active means well fitted curve in the direction sought with a large enough effect; inconclusive means small, poorly fitted or top-dose-only effect, or effect the other way; inactive means no such curve, though single readings can be large or run the other way.
On the % scale 0 is the no-effect control and ±100 the full control effect.

This test deals with Cytochrome P450 2D6 (Homo sapiens) (UniProt P10635). Put plainly: Cytochrome panel assay with activity outcomes. The note with it: recombinant CYP, pro-luciferin dealkylation, luminescence, p450-cyp2d6; series mostly up to 57.1 µM.
Chain of Cytochrome P450 2D6 (Homo sapiens) (P10635 whole entry, looked up): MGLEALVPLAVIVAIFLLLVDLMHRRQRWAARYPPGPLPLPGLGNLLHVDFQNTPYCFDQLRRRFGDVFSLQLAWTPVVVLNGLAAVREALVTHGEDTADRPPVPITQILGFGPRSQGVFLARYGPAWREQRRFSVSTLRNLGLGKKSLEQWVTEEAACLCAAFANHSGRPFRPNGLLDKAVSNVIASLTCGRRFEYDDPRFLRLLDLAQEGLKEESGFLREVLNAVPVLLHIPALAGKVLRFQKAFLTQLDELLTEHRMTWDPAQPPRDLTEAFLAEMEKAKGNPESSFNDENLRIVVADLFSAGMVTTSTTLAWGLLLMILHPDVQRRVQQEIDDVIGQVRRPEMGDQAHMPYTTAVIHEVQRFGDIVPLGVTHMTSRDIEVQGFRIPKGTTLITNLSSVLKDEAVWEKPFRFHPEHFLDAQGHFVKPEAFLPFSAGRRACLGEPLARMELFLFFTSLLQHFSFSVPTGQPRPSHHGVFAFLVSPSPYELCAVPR
As a reminder, the AC50 is the concentration giving half of the maximal activity seen. Turning to `CCOC(=O)Nc1ccc(NCc2ccc(F)cc2)nc1N`, the concentration at half-maximal activity (AC50) is 31.6 µM (active).

In the case of `CN(C)Cc1ccccc1-c1cc(-n2ccnc2)ncn1`, the concentration at half-maximal activity (AC50) was 2.51 µM (active). For `O=C(Nc1ccn(Cc2ccccc2F)n1)c1ccc(COc2cc(Cl)ccc2Cl)o1`, the AC50 entry is “inactive”. As for `CC(C)=CC(=O)OCC(=O)Nc1ncc(Cl)c(C)c1Cl`, the AC50 entry was “inactive”. With `CCOc1ccc(-c2nnc3ccc(SCC(=O)NCc4ccco4)nn23)cc1`, the AC50 entry is “inactive”. `Cc1ccc(C2C3=C(CCCC3=O)Nc3nc(SCC(=O)NCc4ccco4)[nH]c(=O)c32)cc1` (stereo not given): the AC50 result is “inactive”. Regarding `O=C(c1ccco1)N1CCC2(CCN(Cc3nccs3)CC2)CC1`, the AC50 was 1 µM (active). For the compound `CCOC(=O)CSc1cc(CS(=O)c2ccc(Cl)cc2)nc(-c2ccccc2)n1` (stereo not given), the AC50 was 14.1 µM (active). As to `CCOc1ccc(CNC(=O)C2CC(=O)N(C3CCCC3)C2)cc1OC` (stereo not given), the AC50 result is “inactive”. On to `Cn1c(=O)c2c(nc(N3CCN(c4ccccn4)CC3)n2Cc2ccccc2Cl)n(C)c1=O`, for which the AC50 entry was “inactive”. As for `CCCC/C=C/C(NC(=O)Oc1cccc(C(F)(F)F)c1)c1ccccc1` (stereo not given), the concentration at half-maximal activity (AC50) was 1 µM (active). For the compound `Cc1ccc(C(CC(=O)c2ccco2)SCCO)cc1` (stereo not given), the AC50 entry was “inactive”. With `CCOC(=O)c1nn(-c2ccccc2)c(-c2ccccc2)c1C(=O)c1ccccc1`, the AC50 result was “inactive”.

Take `c1ccc(-c2nccc(-c3ccc(-n4cnc5ccccc54)cc3)n2)nc1`: the AC50 entry was “inactive”.

For the compound `FC(F)(F)c1ccccc1-c1nc(Nc2ccncc2)c2ccccc2n1`, the concentration at half-maximal activity (AC50) was 25.1 µM (active). Consider `O=c1c(-c2ccccc2)nc2cnc(N3CCNCC3)nc2n1C1CC1`, for which the AC50 result is “inactive”. Take `O=C(Nc1ccccc1)N1CC2(CCN(C(=O)c3cc(C(F)(F)F)cc(C(F)(F)F)c3)CC2)C1`: the AC50 result is “inactive”.

With `C/C(CC(=O)NCc1ccco1)=N\NC(=O)Cc1ccccc1`, the AC50 entry was “inactive”. Turning to `COC(=O)C/C=C\[C@@H](C)[C@@H]1C=C[C@H](OC(C)=O)[C@H](COC(C)=O)O1`, the activity, negative = inhibition was 13.8% [at 11.4 µM]. The same measure, in the same setting: with `CCN1C(=O)[C@H]2[C@H]3[C@H](O)[C@H](O)C/C(=N/OC[C@@H](O)COCc4ccco4)[C@@H]3CC[C@@H]2C1=O` the figure was 19.4% [at 11.4 µM] and 13.7% [at 11.4 µM].

`COc1ccc2cc(C)c3nnc(SCC(=O)Nc4nc(-c5ccccc5)cs4)n3c2c1`: the AC50 result is “inactive”.

Take `COc1ccc(C(=O)/C=C(/C)N(C)C)cc1`: the AC50 result was “inactive”. Still for that read-out and setting: with `CCNc1ncc2ncc(=O)n(C3CC3)c2n1` the entry was “inactive”; with `Cn1c(=O)n(CCC(=O)O)c2ccccc21`, “inactive”; with `Cc1cc2cc(CNC(=O)CC(C)C)ccc2n1C`, “inactive”. Take `Brc1[nH]nc2ccccc12`: the AC50 result is “inactive”. Turning to `COc1ccc2[nH]cc(CCNc3ncncc3-c3ccccc3C)c2c1`, the concentration at half-maximal activity (AC50) was 1.26 µM (active). Regarding `CC1CCN(c2ccc(NC(=S)NC(=O)c3ccco3)cc2)CC1`, the AC50 entry was “inactive”. `CN(C)S(=O)(=O)c1ccc(C(=O)Nc2ccc(CN3CCCC3)cc2)cc1`: the half-maximal activity concentration (AC50) was 2.51 µM (active).

As to `O=C(NCCCN1CCOCC1)c1cc2c(s1)CSC2`, the AC50 was 1.26 µM (active). With `Cc1sc(NC(=O)C2CCCCC2C(=O)O)c(C(N)=O)c1C` (stereo not given), the AC50 entry was “inactive”. Same read-out and setting: then `Cc1noc(C)c1C(=O)N1CCC2(CC1)CN(c1ncccn1)C2`, with “inactive”; and `N[C@@H](CSS(=O)(=O)O)C(=O)O`, with “inactive”. Turning to `COc1ccc(CNC(=O)c2csc(Cc3ccc(OC)cc3)n2)cc1`, the AC50 result is “inactive”. For the compound `CCOC(=O)c1cnc2c(cnn2CC)c1NN=C(C)C`, the AC50 entry is “inactive”.

For `Cc1ccccc1C(C(=O)NC1CCCC1)N(C(=O)Cc1cccs1)c1ccc2c(c1)OCCO2` (stereo not given), the AC50 entry was “inactive”. Same read-out and setting: with `Cc1cc(N)n2ncc(-c3ccc(Cl)cc3)c2n1` the entry was “inactive”; with `COc1ccc(C)cc1NC(=O)c1cc2cc3ccc(C)cc3nc2o1`, “inactive”. With `COc1ccc2c(c1OC)C(=O)OC2[C@H]1c2c(cc3c(c2OC)OCO3)CCN1C` (stereo not given in full), the half-maximal activity concentration (AC50) is 10 µM (active). Consider `COc1ccccc1-c1ccc2ncnc(Nc3ccccc3)c2c1`, for which the AC50 is 10 µM (active). Consider `C[C@@H]1c2cccc(O)c2C(O)=C2C(=O)[C@@]3(O)C(O)=C(C(N)=O)C(=O)[C@@H](N(C)C)[C@@H]3[C@@H](O)[C@@H]21`, for which the AC50 result was “inactive”.

As for `C[C@@H](CN1CCC(Cc2ccccc2)CC1)[C@H](O)c1ccc(O)cc1`, the AC50 was 1 µM (active). `O=C1OC(OC2CCCCC2)(c2ccccc2)c2ccccc21` (stereo not given): the AC50 entry is “inactive”. For the compound `CCN(CC)C(=O)N1CCN(C)CC1`, the activity, negative = inhibition was 2.61% [at 25.6 µM].

As to `CO[C@]1(NC(=O)[C@H](C(=O)O)c2ccc(O)cc2)C(=O)N2C(C(=O)O)=C(CSc3nnnn3C)CO[C@H]21`, the AC50 entry is “inactive”. Consider `CCCCN=C1N/C(=C\c2ccco2)C(=O)N1c1ccccc1`, for which the AC50 entry was “inactive”. For the compound `CNC(=S)N1CCN(c2cccc(OC)c2)CC1`, the AC50 entry was “inactive”. In the case of `Cc1ccc(N2CC(C(=O)Nc3cc(C)on3)CC2=O)cc1` (stereo not given), the AC50 result is “inactive”. Turning to `C[C@@H](C(=O)O)c1ccc(C[C@@H]2CCCC2=O)cc1`, the AC50 entry is “inactive”. Consider `CCOc1cc2[nH]c(=O)n(CCCC(=O)NCc3ccc(OC)cc3)c(=O)c2cc1OCC`, for which the AC50 entry is “inactive”.
